Experimental data reported in PubChem BioAssay (NCI).
Compounds without any hit were thinned out: in the full panel of roughly 83,000, 20% have a hit.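 Percent growth is the endpoint: 0 to 100 indicates growth inhibition (40 means 60% inhibition), 0 means no net growth, and negative values indicate cell death.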 Unmarked numbers belong to inactive results. The source made the active and inactive calls. How the source made its calls: active means growth percent below 10; inactive means the rest.

Key:
Test in all cases: NCI-60 one-dose screen, 48 h (100 = growth as untreated, 0 = no growth, -100 = all killed)
Conditions in all cases: 10 µM unless noted
HCT-15 colon = test system: HCT-15 colon
HT29 colon = test system: HT29 colon
SNB-75 CNS = test system: SNB-75 CNS
SNB-19 CNS = test system: SNB-19 CNS
PC-3 prostate = test system: PC-3 prostate
SK-MEL-5 melanoma = test system: SK-MEL-5 melanoma
LOX IMVI melanoma = test system: LOX IMVI melanoma
SK-MEL-28 melanoma = test system: SK-MEL-28 melanoma
UACC-62 melanoma = test system: UACC-62 melanoma
U251 CNS = test system: U251 CNS

SMILES | growth (HCT-15 colon) | growth (HT29 colon) | growth (SNB-75 CNS) | growth (SNB-19 CNS) | growth (PC-3 prostate) | growth (SK-MEL-5 melanoma) | growth (LOX IMVI melanoma) | growth (SK-MEL-28 melanoma) | growth (UACC-62 melanoma) | growth (U251 CNS) [%]
Nc1nc2c(c3cnccc13)C(c1cccc(Br)c1)Cc1cnccc1-2 (centres undefined) | 7.06% (active) | 4.32% (active) | 18.9% | 24% | 11.6% | -30.4% (active) | 8.43% (active) | 49.4% | – | –
Nc1nc2c(c3cnccc13)C(c1ccc(Cl)c(Cl)c1)Cc1cnccc1-2 (centres undefined) | -19.5% (active) | 8.17% (active) | -26.9% (active) | 13.7% | 5.13% (active) | -92.2% (active) | -42.7% (active) | -41.3% (active) | -37.3% (active) | –
CSc1nc(N)n2nccc2n1 | 108% | 102% | 78.5% | 99.7% | 93.5% | 98.8% | 97.4% | 98.5% | 98.6% | –
CCCCCSc1ccc2nc(NC(=O)OCCC)sc2c1 | 26.1% | 15.9% | 13.3% | 40.9% | 27.7% | 17.7% | 38.6% | 70.9% | – | –
COC(=O)c1c[n+]([O-])ccc1OC | 103% | 107% | 96.6% | 101% | 99.5% | 99.7% | 104% | 91.4% | 101% | –
N=C(N)c1ccc(-c2ccc(-c3ccc(F)cc3)s2)cc1 | -92.8% (active) | -64.1% (active) | -99.2% (active) | -86.5% (active) | -94% (active) | -99% (active) | -95.1% (active) | -85.9% (active) | -91.8% (active) | –
CCOC(=O)c1csc(-c2ccc(COC(=O)c3ccccc3)o2)n1 | 96% | 104% | 92% | 97.5% | 96.6% | 98.2% | 110% | 101% | 102% | –
COc1cc(-c2cc3cnccc3c3nc(N)c4ccncc4c23)cc(OC)c1OC | 38.5% | 47.6% | -2.5% (active) | 53.3% | 37.3% | 44.6% | 36.1% | 75.3% | 41.6% | –
CN(CCC#N)c1ccc(/C=C(\C#N)c2cccc(C(F)(F)F)c2)cc1 | 39.9% | 23.5% | 90.1% | 79% | 61.1% | 57.8% | 63.2% | 71.9% | 55.3% | –
O=C1Nc2ccccc2/C1=C/c1cn(CC(O)Cn2cc(/C=C3\C(=O)Nc4ccccc43)c3ccccc32)c2ccccc12 (centres undefined) | -69.8% (active) | -20.2% (active) | -95.9% (active) | -43% (active) | -86.3% (active) | -80.2% (active) | -84.5% (active) | -85% (active) | -75.2% (active) | –
COc1cc2ncnc(Nc3ccc4c(cnn4C(=O)Nc4ccccc4)c3)c2cc1OC | 83.2% | 51.1% | 114% | 95.4% | 98.9% | 90.9% | 93.2% | 77.3% | 114% | –
CCCCCSc1ccc2nc(NC(=O)OCC)sc2c1 | 25.2% | 13.2% | 0.686% (active) | 37.4% | 21.3% | 5.59% (active) | 38.4% | 61.9% | 29.2% | –
CC(C)C(=O)c1ccc(Cl)s1 | 97.5% | 120% | 80.9% | – | 103% | 92.8% | 91% | 111% | 100% | 99.2
COc1nc(OC)nc(-c2cc(-c3cc(OC)c(OC)c(OC)c3)no2)n1 | 103% | 100% | 97.2% | 96.9% | 86.3% | 88.2% | 104% | 115% | 97.6% | –
COc1cc2ncnc(-n3ncc4cc(NC(=O)Nc5ccc(Cl)c(Cl)c5)ccc43)c2cc1OC | -35.7% (active) | -16.7% (active) | -57.7% (active) | 10.4% | -57.1% (active) | -82.8% (active) | -77.7% (active) | -70.9% (active) | -68.5% (active) | –
COc1cc(OC)cc(-c2ccc(-c3ccc(C(=N)N)cc3)s2)c1 | -79.6% (active) | -68.8% (active) | -94.9% (active) | -71.8% (active) | -94.7% (active) | -100% (active) | -86.3% (active) | -87.7% (active) | -85.1% (active) | –
CCOC(=O)c1cc(C(=O)c2ccc(Br)cc2)n2cc(C)cc(C)c12 | 95.5% | 82.3% | 82.8% | 87% | 84.1% | 96.2% | 92.3% | 98.5% | 89.3% | –
C[n+]1c2ccccc2c(Nc2ccc(NS(=O)(=O)CCCCN=C(N)N)cc2)c2ccc(N)cc21 | 79.2% | 34% | 37.7% | – | 48.3% | 34.2% | 33.5% | 72.7% | 50% | 30
Nc1nc2c(c3cnccc13)C(c1cccc(Cl)c1)Cc1cnccc1-2 (centres undefined) | 7.84% (active) | 4.99% (active) | 21% | 29.2% | 12.8% | -16.3% (active) | 8.05% (active) | 56% | 26.7% | –
O=C(Nc1ccccc1)Nc1ccc(Nc2ncnc3sc4c(c23)CCCC4)cc1 | 110% | 96.2% | 93.3% | 95.9% | 89.9% | 97.3% | 99.5% | 116% | 97.9% | –
COc1cc(C(=O)Nc2ccc(N(C)C)cc2)cc(OC)c1OC | 73.3% | 86.2% | 74.9% | – | 91.4% | 89.9% | 93.3% | 81.9% | 82% | 95.4
COC(=O)c1cc(=O)nc(N/N=C/c2ccccc2O)s1 | 70.4% | 92.9% | 110% | 95.3% | 86.3% | 91.6% | 82.3% | 101% | 94.8% | –
CCOC(=O)c1c(C)oc2ncnc(Nc3ccc(NC(=O)Nc4cccc(Cl)c4)cc3)c12 | 59% | 37.1% | 70.6% | 84.7% | 41.2% | 53% | 64.1% | 61.8% | 69.1% | –
Cc1ccc(OCCn2ccc(=O)n(CCOc3ccc(Cl)cc3C(=O)c3cc(C)cc(C)c3)c2=O)cc1 | 27.8% | 18.9% | 33.5% | 57.5% | 29.2% | 49.2% | 47% | 68.3% | 32.7% | –
N=C(N)c1ccc(-c2ccc(-c3cc(Cl)cc(Cl)c3)s2)cc1 | -85.9% (active) | -38% (active) | -90.6% (active) | -73.5% (active) | -81.6% (active) | -93.7% (active) | -78.6% (active) | -86.4% (active) | -80.4% (active) | –
O=c1c(N=Nc2nccs2)c(-c2ccccc2)[nH]n1-c1nc(-c2ccccc2)cs1 | 19.5% | 32.2% | 61% | 24.4% | 32.8% | 15.2% | 44.3% | 47.1% | – | –
CCOC(=O)c1c(C)oc2ncnc(Nc3ccc(NC(=O)Nc4ccc(CC)cc4)cc3)c12 | 105% | 103% | 80.6% | 98% | 90.8% | 93.8% | 100% | 105% | 108% | –
N=C(N)c1ccc(-c2ccc(-c3ccc(Cl)cc3)s2)s1 | -84.8% (active) | -33.3% (active) | -96.4% (active) | -81.8% (active) | -91% (active) | 2.66% (active) | -89.4% (active) | -87.8% (active) | -31.2% (active) | –
